This is a sample that favours compounds with a hit; in the whole collection about 2.4% have one here.
Pol III holo inh: inhibitors of bacterial DNA polymerase III holoenzyme | Potency, µM (highest dose often 57.1 µM) | AID 603 | hit rate 0.25% among 71,000 | reconstituted DNA polymerase III holoenzyme replication, biochemical
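Reconstituted *E. coli* holoenzyme (0.35 nM Pol III, 1 nM beta, 154 nM SSB, 2 nM primase) was preincubated with compound for 15 min at RT. Synthesis on 1.4 nM ssM13Gori ran 35 min, then was stopped with PicoGreen/EDTA and read as dsDNA fluorescence.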
BRCT PPI green: BRCA1 BRCT-phosphoprotein interaction inhibition; hit rate 0.05% among 75,000; BRCA1 BRCT-phosphopeptide binding, green fluorescence polarization; AID 875; Potency, µM (top dose mostly 76.9 µM), usual class: inhibitors; P38398
Target sequence (P38398 whole entry, looked up): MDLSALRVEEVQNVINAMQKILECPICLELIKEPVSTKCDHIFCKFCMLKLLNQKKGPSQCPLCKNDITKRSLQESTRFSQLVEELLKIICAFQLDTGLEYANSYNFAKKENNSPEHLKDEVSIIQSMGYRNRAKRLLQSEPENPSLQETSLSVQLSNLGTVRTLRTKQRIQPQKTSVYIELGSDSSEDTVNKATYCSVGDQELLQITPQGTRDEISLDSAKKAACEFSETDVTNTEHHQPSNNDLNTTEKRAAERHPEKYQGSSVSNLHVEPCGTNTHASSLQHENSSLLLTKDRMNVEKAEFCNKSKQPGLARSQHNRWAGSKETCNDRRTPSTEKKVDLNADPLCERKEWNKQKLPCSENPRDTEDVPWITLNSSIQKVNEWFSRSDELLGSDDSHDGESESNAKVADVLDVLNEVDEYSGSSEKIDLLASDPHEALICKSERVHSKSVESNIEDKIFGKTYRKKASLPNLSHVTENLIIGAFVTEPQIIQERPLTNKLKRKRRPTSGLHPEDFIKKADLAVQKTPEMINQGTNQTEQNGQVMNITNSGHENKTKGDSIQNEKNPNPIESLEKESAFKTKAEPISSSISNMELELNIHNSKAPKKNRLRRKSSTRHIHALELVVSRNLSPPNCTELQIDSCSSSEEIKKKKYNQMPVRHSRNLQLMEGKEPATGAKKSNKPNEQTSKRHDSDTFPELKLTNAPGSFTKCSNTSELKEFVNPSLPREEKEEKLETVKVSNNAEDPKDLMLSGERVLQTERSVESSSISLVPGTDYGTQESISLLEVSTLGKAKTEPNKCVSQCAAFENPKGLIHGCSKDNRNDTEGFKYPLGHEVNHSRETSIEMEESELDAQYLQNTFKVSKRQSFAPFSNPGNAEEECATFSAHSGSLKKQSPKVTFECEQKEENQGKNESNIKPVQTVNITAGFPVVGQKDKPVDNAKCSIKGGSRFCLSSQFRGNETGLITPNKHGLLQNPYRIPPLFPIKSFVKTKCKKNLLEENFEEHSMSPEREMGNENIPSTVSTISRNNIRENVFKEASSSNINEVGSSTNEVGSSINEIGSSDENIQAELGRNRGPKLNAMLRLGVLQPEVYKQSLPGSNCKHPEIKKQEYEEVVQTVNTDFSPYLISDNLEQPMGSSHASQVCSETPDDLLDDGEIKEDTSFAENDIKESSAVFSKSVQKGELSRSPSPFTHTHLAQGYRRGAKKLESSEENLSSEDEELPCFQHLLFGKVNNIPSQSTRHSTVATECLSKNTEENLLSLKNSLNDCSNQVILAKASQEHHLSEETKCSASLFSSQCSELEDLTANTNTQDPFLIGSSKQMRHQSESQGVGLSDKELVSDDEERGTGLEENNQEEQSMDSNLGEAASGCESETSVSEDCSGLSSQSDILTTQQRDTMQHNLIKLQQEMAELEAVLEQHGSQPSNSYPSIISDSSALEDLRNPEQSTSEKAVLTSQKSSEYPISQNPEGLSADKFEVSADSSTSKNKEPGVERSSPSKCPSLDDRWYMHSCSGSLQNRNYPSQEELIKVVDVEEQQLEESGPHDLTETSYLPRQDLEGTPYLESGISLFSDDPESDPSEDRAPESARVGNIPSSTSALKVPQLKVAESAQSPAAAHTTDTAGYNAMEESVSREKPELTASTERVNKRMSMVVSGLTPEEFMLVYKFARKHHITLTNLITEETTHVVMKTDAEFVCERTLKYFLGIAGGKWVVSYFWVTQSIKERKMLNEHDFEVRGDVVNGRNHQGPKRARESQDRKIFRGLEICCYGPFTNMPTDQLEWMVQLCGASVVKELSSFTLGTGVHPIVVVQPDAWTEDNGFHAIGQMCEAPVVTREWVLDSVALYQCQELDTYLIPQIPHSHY
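Compounds were incubated for 12 min at room temperature with a complex of 100 nM fluorescein-tagged pBACH1 decapeptide and 250 nM His-tagged BRCT protein. Buffer was phosphate pH 7.3 with EDTA, DTT and Tween 20. Disruption of binding lowers the polarization signal.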
ERK AVP block: inhibitors of vasopressin-stimulated ERK signaling pathway. HEK293-V1b, vasopressin-stimulated pERK AlphaScreen. Potency, µM (top dose mostly 57.5 µM), usual class: inhibitors. hit rate 0.99% among 72,000. AID 995; further: nearly all actives have a fitted effect of over 55% in size
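Overnight-seeded V1b-HEK293 cells in 1% FBS got compound, then vasopressin (25 nM final, 5 min, 37C), then lysis buffer. AlphaScreen detection of phospho-ERK; activity normalized to basal and full-stimulation controls.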
TsaE inh: YjeE (TsaE) inhibition, E. coli | P0AF67 | purified YjeE enzyme, qHTS inhibition assay | Potency, µM | hit rate 0.05% among 71,000 | AID 605
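Fluorescence polarization of a BODIPY Texas Red–ADP probe (2 uM) bound to purified YjeE (10 uM) was read after 15 min room-temperature incubation with compounds. Loss of polarization marks inhibitors; ADP serves as titrated control.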
BRCT PPI red: disrupts BRCA1 BRCT binding to phosphoprotein, red fluorophore readout. Potency, µM (top dose mostly 76.9 µM), actives largely listed as inhibitors. BRCT-phosphopeptide binding, red fluorescence polarization. AID 892. P38398. hit rate 0.03% among 75,000
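Rhodamine-labelled pBACH1 10-mer (100 nM) bound to BRCT domain (100 nM) at pH 7.3; compounds incubated 12 min room temperature, polarization read. Free peptide defines full inhibition; unlabelled decapeptide titrated as control.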
15-hLO inh: inhibitors of human 15-lipoxygenase (ALOX15); hit rate 1.4% among 74,000; purified 15hLO-1, xylenol orange hydroperoxide absorbance; P16050; AID 887; Potency, µM (highest dose often 57.1 µM), usual class: inhibitors; further: nearly all actives have a fitted effect of over 55% in size
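Readout: Fe(III)-xylenol orange absorbance, 573-to-405 nm ratio as reaction progress. Enzyme 40 nM purified human 15hLO-1, substrate 50 uM arachidonic acid, 6 min RT after 15 min compound preincubation; Hepes pH 7.5 buffer with Triton X-100.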
Each line names hits and unclear results; the compound was inactive in the other large screens. The call rests on the fitted dose curve; in most records, active means well fitted curve in the direction sought with a large enough effect; inconclusive means small, poorly fitted or top-dose-only effect, or another doubt; inactive means no such curve, though single readings can be large; an effect the other way counts as inactive or inconclusive.

CC1=C(O)C(=O)C=C2C1=CC=C1[C@]2(C)CC[C@@]2(C)C3C[C@](C)(C(=O)O)CC[C@@]3(C)CC[C@@]12C (some centres undefined)	ERK AVP block 31.6µM, 15-hLO inh 3.98µM (no result: Pol III holo inh, TsaE inh)
c1cc(CN2CCC3(CCNCC3)CC2)ccn1	none
CN(C)CS/C(N)=N/[C@H](O)C(Cl)(Cl)Cl	none
N#CSCSC#N	ERK AVP block 15.8µM
O=C(O)c1cc[c]([Hg][Cl])cc1	15-hLO inh 1.58µM
O=C1CN=C(c2cccs2)c2c(sc3c2CCCC3)N1	15-hLO inh 15.8µM
COC(=O)[C@H]1[C@@H](c2ccccc2)[C@@]2(c3ccccc3)Oc3ccccc3[C@@]1(O)[C@@H]2O	15-hLO inh inconclusive (no result: Pol III holo inh, TsaE inh)
C[C@@]12CC[C@H]3[C@@H](CC[C@@H]4C[C@H]5S[C@H]5C[C@]43C)[C@H]1CC[C@H]2O	none
C[C@]12CC[C@H](O)C[C@@H]1CC[C@H]1[C@H]2CC[C@]2(C)[C@H](C(=O)CO)CC[C@@H]12	none

Bioassay records (PubChem)
